Assay results reported in the supplement of paper PMC9897528.

System: Scedosporium aurantiacum CBS 136046
Experiment: growth inhibition relative to DMSO control (OD600); higher = more antifungal activity, active = 80 or more; extreme values may be limits of the assay
Conditions: 5 µM; 72 h; 37 °C
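Also: conidia screened in RPMI 1640 medium under 5% CO2, growth read by spectrophotometer, medium with 0.5% DMSO serving as the untreated reference.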

Growth inhibition, active:
CCC(C)(C)c1ccc(CC(C)CN2C[C@@H](C)O[C@@H](C)C2)cc1 (stereo partly drawn) 84.7%

Growth inhibition, inactive:
CCc1nc2ccc(Cl)cn2c1C(=O)NCc1ccc(N2CCC(c3ccc(OC(F)(F)F)cc3)CC2)cc1 21.8%, Nc1nc2c(Cc3cccnc3)c[nH]c2c(=O)[nH]1 2.57%, c1cnc(NCc2ccc(CNc3ncccn3)cc2)nc1 10.1%, CC(=O)Nc1cc(NS(=O)(=O)c2ccc(Cl)cc2)cc2c(Cl)[nH]nc12 21.6%, CC(C)/N=c1\cc2n(-c3ccc(Cl)cc3)c3ccccc3nc-2cc1Nc1ccc(Cl)cc1 24.6%, Cn1cncc1[C@@](N)(c1ccc(Cl)cc1)c1ccc2c(c1)c(-c1cccc(Cl)c1)cc(=O)n2C 11.3%, CNCC(=O)OCc1cccnc1N(C)C(=O)OC(C)[n+]1cnn(C[C@](O)(c2cc(F)ccc2F)[C@@H](C)c2nc(-c3ccc(C#N)cc3)cs2)c1 (stereo partly drawn) 59.5%, CC(C)CCN1C(=O)C(C2=NS(=O)(=O)c3cc(NS(C)(=O)=O)ccc3N2)=C(O)[C@@H]2[C@H]3CC[C@H](C3)[C@@H]21 28.5%, Nc1nc(C(F)(F)F)cc2c1[nH]c(=O)n2Cc1ccccc1 18.8%, Cc1cccc(CC(=O)N[C@H]2CCOC2=O)c1 16.6%, C=CCc1cc(Cc2cnc(N)nc2N)cc(OC)c1O 0%, NCCCc1ccccc1C(=O)Nc1ncc([N+](=O)O)s1 0%, Fc1ccc(-c2nc(-c3c[nH]c4ccc(Br)cc34)[nH]c2-c2ccc(F)cc2)cc1 28.1%, COc1ccc(SCC(=O)N2c3ccccc3Sc3ccccc32)cc1 19.3%, O=C(Nc1cccc(C2=NCCN2)c1)c1ccc(-c2ccc(C(=O)Nc3cccc(C4=NCCN4)c3)cc2)cc1 1.73%, CCc1nc(N)nc(N)c1C#CCc1ccccc1 30.8%, O=C(c1cc(O)nc2ccccc12)N1CCN(c2ccccc2)CC1 5.66%, Fc1ccc2c(/C=C/c3cccnc3)c[nH]c2c1 5.3%, CN(C/C=C/C#CC(C)(C)C)Cc1cccc2ccccc12 23.6%, COC(=O)Nc1nc2cc([S+]([O-])c3ccccc3)ccc2[nH]1 (stereo not drawn) 0.624%, OB1OCc2c1ccc(Cl)c2F 0.00748%, N=C(N)NCCCCC(=O)Nc1cc(C(F)(F)F)cc(NC(=O)c2cc(C(=O)Nc3cc(C(F)(F)F)cc(NC(=O)CCCCNC(=N)N)c3O[C@@H]3CCNC3)ncn2)c1O[C@@H]1CCNC1 37.1%, O=C(O)c1cc(-c2ccc(Br)cc2)nc2ccc(Cl)cc12 15.5%, Cc1nc2ccc(Oc3ccccc3)cc2c2c1CCN2CCc1ccccc1 54.5%, COc1cc(NCc2ccc3nc(N)nc(N)c3c2C)cc(OC)c1OC 0.273%, COc1ccc(C2CNC(=O)C2)cc1OC1CCCC1 (stereo not drawn) 16.6%, O=C(O)c1sccc1S(=O)(=O)n1ccc2cc(Br)ccc21 14.6%, O=C1NC(=O)C(Br)=C1Br 24.4%, Cc1nc(N(C)C(=O)Cc2ccc(-c3ccccn3)cc2)sc1S(N)(=O)=O 4.79%, CCOC(=O)N1CCN(c2ccc(Cl)cc2)CC1 10.6%, CCCCCCCc1[nH]c2ccccc2c(=O)c1O 8.25%, NC(=O)c1ccccc1NC(=O)c1ccc(C(=O)Nc2ccccc2C(N)=O)cc1 11.5%, COc1ccc(-n2cnc3cc(NCc4ccco4)ccc32)cc1 9.11%, O=C(/C=C/n1cnc(-c2cc(C(F)(F)F)cc(C(F)(F)F)c2)n1)NNc1cnccn1 26.3%, Cc1cc(Nc2ccc(F)cc2)nc(SCc2nc3ccccc3[nH]2)n1 0%, O=C(CCCC(F)(F)F)N1CCC(c2nc(-c3nccs3)no2)CC1 4.66%, COc1ccc2sc3c(c2c1)NC(C)CNC3=O (stereo not drawn) 7.39%
